# PubChem BioAssay AID1492 (National Center for Advancing Translational Sciences (NCATS), 2009)
# Results filed as inconclusive are left out. Where a call stands in place of a potency, no number is given. Calls of active or inactive are those of the source. Calls come from the whole dose curve; as a rule, active = well fitted inhibition curve with a large enough effect; inconclusive = small, poorly fitted or top-dose-only effect; inactive = flat fitted curve, though single readings scatter.
# Molecular target: Muscarinic acetylcholine receptor M1 (Rattus norvegicus) (UniProt P08482)
# Assay: Counterscreen Concentration-Response Assay for Antagonists of the Neuropeptide S Receptor: Muscarinic Receptor Calcium Signal Transduction.
# Conditions: CHO-M1 cells, carbachol-induced calcium fluorescence, FDSS; series mostly up to 20.2 µM
# Summary of the method: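 Antagonism of carbachol-induced calcium release measured by kinetic dye fluorescence on an FDSS reader in CHO-M1 cells. Agonist added at 60 nM in stimulation reagent. Hill-equation AC50s.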
row,Compound,Potency
1,Cc1ccc2nc3ccc(N4CCCCCCC4)nn3c(=O)c2c1,inactive
2,CCC(C)n1c(=O)c(C(=O)Nc2ccccc2S(N)(=O)=O)c(O)c2ccccc21 (configuration not stated),inactive
3,O=C(CSc1n[nH]c(-c2cccnc2)n1)Nc1ccnc2ccccc12,inactive
4,c1ccc(-c2ccc(-c3nc(-c4cccnc4)no3)cc2)cc1,inactive
5,COc1cccc(C(=O)/C=C/Nc2ccc(S(=O)(=O)Nc3cccc(C(C)=O)c3)cc2)c1,inactive
6,Cc1ccc2oc(-c3cccc(NC(=S)NC(=O)/C=C/c4ccco4)c3)nc2c1,inactive
7,COCCCn1c(SCc2cc(=O)[nH]c3ccccc23)nnc1-c1ccco1,inactive
8,O=C1Nc2ccc(S(=O)(=O)N3CCCC3C(=O)O)c3cccc1c23 (configuration not stated),inactive
9,C(=C\c1ccccc1)/C=N/N1CCN(c2ccccn2)CC1,inactive
10,COc1ccc(C2c3c(ncn(CCN4CCOCC4)c3=N)Oc3ccc4ccccc4c32)cc1OC (configuration not stated),inactive
11,COc1ccc(NC(=O)/C(Cl)=C(/Cl)S(=O)Cc2ccc(C)cc2)cn1 (configuration not stated),10 µM (active)
12,O=C(CSC1=NCCS1)Nc1ccnc2ccccc12,inactive
13,CN(CC(=O)NCc1ccc(F)cc1)S(=O)(=O)c1cccc2nsnc12,inactive
14,C=CCOc1c(Cl)cc(CNc2ccc(N(C)C)cc2)cc1OC,inactive
15,Cc1ccc(Cn2cc(SCC(=O)Nc3nccs3)c3ccccc32)cc1,inactive
16,O=C(O)C1CCN(c2nc(-c3ccccc3)nc3c2oc2ccccc23)CC1,inactive
17,Cn1c(C(=O)NCCN2CCc3ccccc3C2)cc2c(=O)[nH]c3ccccc3c21,inactive
18,c1cncc(-c2nc(-c3ccco3)cs2)c1,inactive
19,c1ccc(N2CCN(Cc3ccnc4ccccc34)CC2)cc1,inactive
20,COc1ccccc1-c1nnc(SC2CCc3ccccc3NC2=O)s1 (configuration not stated),inactive
21,C=CCn1c(SCCN2C(=O)c3ccccc3C2=O)nc2scc(-c3ccccc3)c2c1=O,inactive
22,Cc1nn(C(=O)c2cccs2)c(N)c1-c1ccccc1,inactive
23,CC1CCCCN1S(=O)(=O)c1ccc(C(=O)Nc2sccc2C(N)=O)cc1 (configuration not stated),inactive
24,N#Cc1cnn(-c2ncnc3sc4c(c23)CCCC4)c1N,inactive
25,Cc1ccc(/C=C2\SC(=S)N(CC(=O)Nc3ncc(Cc4ccccc4Cl)s3)C2=O)cc1,inactive
26,CN(C)c1ccc(N=Cc2ccco2)cc1,inactive
27,O=c1cc(-c2c(F)c(F)c(F)c(F)c2F)oc2c(F)c(F)c(F)c(F)c12,5.01 µM (active)
